# Assay results published in PubChem BioAssay AID651820 (National Center for Advancing Translational Sciences (NCATS), 2012).
# In all, about 340,000 compounds went through this assay and about 12,000 (3.5%) were called active. A call without a number means that no potency is given here. Another 18% or so got no clear call; they are omitted. Calls follow the shape of the dose curve; as a rule, active = well fitted inhibition curve with a large enough effect; inconclusive = small, poorly fitted or top-dose-only effect, or another doubt; inactive = no such curve, though single readings can be large or run the other way. The sample as a whole holds a higher share of actives than the screen did.
# Assay: qHTS Assay for Inhibitors of Hepatitis C Virus (HCV)
# Details: Huh7.5.1 HCVcc-Cre infection, luciferase reporter, 44 h; series mostly up to 41.8 µM
# Method in brief: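 After 44 h co-culture of compound, cells and HCVcc-Cre (~0.5 moi), substrate is added for 15 min at room temperature and luciferase measured over 15 sec. Cells were seeded at 1,000/well and pre-cultured 4 h.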
# Potency is read from the fitted curve at half-maximal effect.
SMILES,Potency,"activity change, negative = inhibition"
COc1ccc2[nH]c3c(c2c1)CCN1C(=O)C(CC(=O)NCCc2ccccn2)C[C@H](C(=O)N2CCOCC2)[C@@]31C (some centres not stated),inactive,
CSc1ccccc1NC(=O)c1cnc2sc(C)cn2c1=O,inactive,
Cc1ccc(C)c(N2CCN(C(=O)CCc3nc(-c4cccc(C(F)(F)F)c4)no3)CC2)c1,inactive,
CN(C(=O)COC(=O)CCCc1c[nH]c2ccccc12)c1c(N)n(Cc2ccccc2)c(=O)[nH]c1=O,inactive,
Cc1nc(Nc2ccc3c(c2)OCCO3)c2nnn(Cc3ccccc3Cl)c2n1,10 µM (active),
NS(=O)(=O)c1ccc(CCNC(=O)CN2C(=O)c3ccccc3S2(=O)=O)cc1,inactive,
COc1ccc(COC(=O)c2n[nH]c3ccccc23)cc1F,inactive,
CCC(=O)c1cc(F)ccc1OCC(=O)Nc1ccc2c(c1)OCCO2,inactive,
CN(C)c1ccc(CSc2ccccc2)cc1,inactive,
CCCC[C@@H]1CN=C(N)N1CCc1cccc(F)c1,inactive,
CCOC(=O)C1=C(C)N(C[C@@H]2CC[C@@H](Cc3ccc(-c4ccccc4)cc3)O2)C(=O)NC1c1ccc([N+](=O)[O-])cc1 (some centres not stated),11.2 µM (active),
O=C(NCCC1=CCCCC1)c1ccc(-n2cncn2)cc1,inactive,
CCOc1ccc(-c2n[nH]c(C)c2-c2ccccn2)c(O)c1,inactive,
COC(=O)CNS(=O)(=O)c1ccc(OC)cc1,inactive,
COC(=O)[C@]1(Cc2ccccc2)N[C@H](CN(C)S(=O)(=O)c2ccc(OC(F)(F)F)cc2)[C@@H]2C(=O)N(Cc3ccccc3)C(=O)[C@@H]21,7.08 µM (active),
CC1CCc2c(sc3nc4n(c(=O)c23)CCS4)C1 (configuration not stated),inactive,
Cc1cccc(N2CCN(C(=O)c3cccc(S(=O)(=O)N4CCc5ccccc5C4)c3)CC2C)c1 (configuration not stated),7.08 µM (active),
CC(C)CCNc1nc(N2CCCC2)c2c(c1C#N)CCN(C)C2,12.6 µM (active),
CCC1(CC)NC(=O)N(CC(=O)OCC(=O)c2cc(C)c(C)cc2C)C1=O,inactive,
Cc1cccc(NC(=O)Cn2c(=O)n(Cc3ccccc3)c(=O)c3c(C)c(C)sc32)c1,10 µM (active),
CCN(CC)C(=O)c1nc[nH]c1C(=O)N(C)Cc1ccccc1,inactive,
N#Cc1c2c(c(-c3ccccc3)[nH]c1=O)CCCC2,inactive,
O=C1c2ccccc2[C@@H]2C[C@@H](O)[C@H](Nc3ccccc3Cl)CCN12,inactive,
Cc1ccc(C)c(NC(=O)COC(=O)Cn2c(C)csc2=O)c1,inactive,
Nc1ccccc1Sc1ccc(C(F)(F)F)cc1[N+](=O)[O-],inactive,
COc1ccc(C(CNC(=O)c2ccc(S(=O)(=O)Nc3ccccc3C)cc2)N2CCOCC2)cc1 (configuration not stated),inactive,

SMILES,Potency,"activity change, negative = inhibition"
CC(=O)N1CCc2ccc(N)cc21,inactive,
O=C1NCC(Nc2ccccc2)C(=O)N1 (configuration not stated),inactive,
C[C@@H]1CN([C@H](C)CO)C(=O)c2cc(NC(=O)NC3CCCCC3)ccc2O[C@H]1CN(C)S(C)(=O)=O,inactive,
Cc1ccc(CNC(=O)Cn2cnc3c(NCc4ccccc4)ncnc32)o1,inactive,
CCOC(=O)CCCN1CC(O)=C(c2nc3ccccc3s2)C1=N,inactive,
O=C(O)CSCC(=O)Nc1cccc(C(F)(F)F)c1,inactive,
CSCc1cc(N2CCOCC2)nc(SCc2ccc(Cl)cc2Cl)n1,inactive,
COc1ccccc1C(=O)Nc1ccc(Nc2ccccc2)cc1,inactive,
COc1cc(S(=O)(=O)N2CCN(C(=O)C3CC3)CC2)ccc1NC(C)=O,inactive,
CCOC(=O)c1cc(Sc2ccccc2N)cc(C(=O)OCC)n1,inactive,
COc1cc(OC)c(C(=O)NNC(=O)c2ccccc2-n2cccc2)cc1OC,inactive,
CC(=O)Nc1ccc(NC(=O)CSc2nnc(C3CC3)n2-c2ccccc2)cc1,inactive,
CC(CN1CCOCC1)c1ccccc1 (configuration not stated),inactive,
N=c1c2c(-c3ccccc3)c(-c3ccccc3)oc2ncn1Cc1ccco1,6.31 µM (active),
Oc1ccc(/C=N/Nc2nc(-c3ccccc3F)nc3ccccc23)c(O)c1,11.2 µM (active),
COC(=O)CCc1sc(Nc2ccc(Br)cc2)nc1-c1ccc(OC)cc1,inactive,
COc1ccc(C(=O)COC(=O)C(O)c2ccccc2)c(OC)c1 (configuration not stated),inactive,
COc1ccc(CC(=O)Nc2nc(-c3ccc(F)c(F)c3)cs2)cc1OC,4.47 µM (active),
Cn1c(N)cc(=O)n(C)c1=S,inactive,
O=C(c1cc2cc(F)ccc2[nH]1)N1CCN(c2ccc(F)cc2)CC1,inactive,
COc1cc(NC(=O)C2=CC(c3ccco3)=NS(=O)(=O)N2C)cc(OC)c1OC,inactive,
O=C(CCN1CCN(C/C=C/c2ccccc2)CC1)Nc1ccccc1Cl,inactive,
COc1ccc(S(=O)(=O)NCCCCOc2ccc(Cl)cc2)cc1,25.1 µM (active),
N#Cc1c(-c2ccccc2)c(-c2ccccc2)n[nH]c1=O,inactive,
Cc1cc(/C=N/NC(=O)c2cccnc2)c(C)n1CC(C)C,inactive,
CCN(CC)S(=O)(=O)c1ccc2nc(CSc3nnnn3-c3ccc(O)cc3)[nH]c2c1,inactive,

SMILES,Potency,"activity change, negative = inhibition"
COc1ccc(-n2c(-c3ccc(OC)c(OC)c3)n[nH]c2=S)cc1,inactive,
Cc1cccc(N=C2NC(=O)/C(=C/c3cn(C)c4ccccc34)S2)c1,14.1 µM (active),
COc1ccc(CNC(=O)C(C)n2nc(C)c3c(C)n(-c4ccccc4)nc3c2=O)c(OC)c1 (configuration not stated),inactive,
COc1ccccc1C(=O)OCC(=O)Nc1cccc(S(=O)(=O)NC2=NCCCCC2)c1,inactive,
COc1cc(OC)cc(-c2c(-c3ccc(F)cc3)c3cc(-c4ccc5cc[nH]c5c4)ccc3n2C)c1,10 µM (active),
CCOC(=O)C(C)n1cnc2sc(C)c(C)c2c1=O (configuration not stated),inactive,
COc1ccc(C(=O)Nc2cccc(/C=C(/CCC(=O)O)c3nc4ccccc4s3)c2)cc1,inactive,
O=C(C1Cc2ccccc2CN1C(=O)c1ccco1)N1CCN(c2ccccc2)CC1 (configuration not stated),inactive,
O=C(CNC(=O)c1ccccc1Br)NCCSc1ccc(Br)cc1,inactive,
CCCCOc1ccc(CON(C(C)=O)C(C)=O)cc1Cl,inactive,
CCN1C[C@@H]2[C@@H]3C(=O)N(Cc4ccccc4)C(=O)[C@@H]3[C@](Cc3ccccc3)(C(=O)OC)N2C1=NC1CCCCC1,,11.2% [at 8.37 µM] (inactive)
CC(C)Cn1c(N)c(C(=O)COC(=O)C2CCCN2C(=O)c2cccs2)c(=O)n(C)c1=O (configuration not stated),inactive,
OCC(O)C1OCOC(C(O)CO)C1O (configuration not stated),inactive,
CC1CN(Cc2ccco2)C(=S)N(c2ccccc2)C1=O (configuration not stated),inactive,
CC(=O)Oc1cc2c(C(=O)NCCN3CCOCC3)c(C)oc2c2ccccc12,10 µM (active),
O=C(c1ccccc1[N+](=O)[O-])N1CCC2(CC1)OCCO2,inactive,
CCOc1ncccc1C(=O)OCC(=O)c1c[nH]c2ccccc12,inactive,
N#CCN(C(=O)COC(=O)C1CC2CCCC(C1)C2=O)c1ccccc1 (configuration not stated),inactive,
O=C(Nc1ccc2ccccc2c1[N+](=O)[O-])c1ccccc1,inactive,
Nn1c(SCC(=O)NC2CCCc3ccccc32)nnc1C1CC1 (configuration not stated),inactive,
O=C(N/N=C/c1ccccn1)c1cccnc1,inactive,
COc1ccc(S(=O)(=O)N2CCOCC2)cc1NC(=O)Cc1c(F)cccc1Cl,inactive,
CCNc1nc(-c2cc3ccccc3o2)cs1,inactive,
COc1ccccc1OCc1nc2ccccc2s1,inactive,
O=S1(=O)CCOC[C@H](Cc2ccccc2)N1Cc1ccccc1Br,inactive,
CC(=O)Oc1ccc(OC(C)=O)c2c1C1C=CC2CC1,inactive,

SMILES,Potency,"activity change, negative = inhibition"
Cc1ccc(S(=O)(=O)CCC(=O)OCC(=O)N(C)Cc2ccccc2)cc1,inactive,
COC(=O)c1cc(-c2cccs2)nc2ccccc12,12.6 µM (active),
Cc1nc2ccccc2c(=O)n1-c1ccc(F)c(NC(=O)c2cccs2)c1,inactive,
CN(C)C1=NC[C@H](Cc2ccccc2)N1CCc1ccc(F)cc1,inactive,
CCN(C(=O)CSc1nnnn1-c1ccccc1OC)C1CCS(=O)(=O)C1 (configuration not stated),inactive,
O=c1oc2ccccc2cc1-c1csc(Nc2ccc(O)cc2)n1,31.6 µM (active),
CCOC(=O)c1cc2c(=O)n3ccccc3nc2n(CC(C)C)c1=NC(=O)c1c(-c2c(F)cccc2Cl)noc1C,10 µM (active),
CC(=O)NC(CC(=O)Nc1ccc(S(=O)(=O)N2CCOCC2)cc1)c1ccccc1 (configuration not stated),inactive,
Cc1ccc(NC(=O)CN(C)C(=O)c2cccc(S(=O)(=O)N3CCCC3)c2)cc1,inactive,
COc1cccc(NC(=O)CN(C)C(=O)c2cc(C3CC3)nn2-c2ccccc2)c1,inactive,
Cc1cc(C)cc(C(=O)NCCN2CCOCC2)c1,inactive,
COC(=O)C1=C(C)N(Cc2ccccc2)C(=NCCCOC(C)C)N[C@H]1c1ccccc1,inactive,
CN1C(=O)[C@H]2[C@@H](/C=C/c3ccccc3)N3C(=O)CN(Cc4ccc(-c5ccccc5)cc4)C(=O)[C@@]3(C)[C@H]2C1=O,inactive,
CCN(CC)CCCNC(=O)c1c(O)c2cc(F)cc3c2n(c1=O)C(C)CC3 (configuration not stated),10 µM (active),
CN(C)C(=O)COC(=O)c1cccc(S(=O)(=O)N2CC3(C)CC2CC(C)(C)C3)c1 (configuration not stated),inactive,
COc1cccc(N2CCN(CC(=O)Nc3ccnn3C3CCCC3)CC2)c1,10 µM (active),
O=C(Nn1c(-c2ccccc2)nc2ccccc2c1=O)c1ccc([N+](=O)[O-])cc1,inactive,
COc1ccc(OC)c(CNC(=O)Cn2nc(C)c3c(C)n(-c4ccc(C)cc4)nc3c2=O)c1,3.98 µM (active),
Cc1ccc(N2CC(C(=O)Nc3ccc(S(=O)(=O)N4CCCC4)cc3)CC2=O)cc1C (configuration not stated),inactive,
O=C(CN1CCc2cc3c(cc2C1)OCCCO3)Nc1ccccc1,11.2 µM (active),
O=C(c1ccc(Cl)s1)N(Cc1nnc(-c2ccccc2Cl)o1)C1CC1,inactive,
O=C(CN1C2=NCCN2c2ccccc21)c1cccs1,inactive,
N#C/C(=C1\CCCN1)c1nc(-c2ccccc2)cs1,6.31 µM (active),
O=C(Cc1ccc(Cl)cc1)c1ccccc1,inactive,
